Results published in PubChem BioAssay (NCATS).
“And” between values parts separate entries of the source, which are not always exact repeats. Equal values may be shown once. Inconclusive results are not listed. Values without a mark were called inactive. The source made the active and inactive calls. Calls follow the shape of the dose curve; as a rule, active = well fitted cell-killing curve with a large enough effect; inconclusive = small, poorly fitted or top-dose-only effect, or effect the other way; inactive = flat fitted curve, though single readings scatter.

Assay: qHTS assay for cell viability of HEK293 cells (AID 743288); also: nearly all actives have a fitted effect of over 50% in size
Settings: ATP luminescence (CellTiter-Glo), 18 h; max response: stronger effect = lower value
Text: National Center for Advancing Translational Sciences [NCATS]
NIH Chemical Genomics Center [NCGC]
U.S. Environmental Protection Agency [EPA]
National Institutes of Environmental Health Sciences [NIEHS]
National Toxicology Program [NTP]
U.S. Food and Drug Administration [FDA]
The CellTiter-Glo Luminescent Cell Viability Assay (Promega, Madison, WI) is a homogeneous method to determine the number of viable cells in culture based on quantitation of the ATP present, which signals the presence of metabolically active cells. This cell viability assay was used to screen environmental chemicals in the Hek293 cell line.
Tox21 Assay Protocol Summary:
Cell viability after compound treatment was measured using a luciferase-coupled ATP quantitation assay (CellTiter-Glo viability assay, Promega, Madison, WI) in parental HEK293 cells. Total intracellular ATP content corresponds to the number of metabolically competent cells after compound treatment. The cells were dispensed at 2,000 cells/5 uL/well in 1,536-well white/solid bottom assay plates using a Flying Reagent Dispenser (Aurora Discovery, San Diego, CA). The cells were incubated a minimum of 5 h at 37 C, followed by the addition of 23 nL of compounds dissolved in DMSO, positive controls or DMSO only using a pintool work station (Kalypsys, San Diego, CA). The assay plates were incubated for 18 h at 37 C, followed by the addition of 5 uL/well of CellTiter-Glo reagent. After 30 min incubation at room temperature, the luminescence intensity of the plates was measured using a ViewLux plate reader (PerkinElmer, Shelton, CT).
% is scaled to controls: 0 for no effect and ±100 for the full control effect; potency is read from the fitted curve at half-maximal effect.

| Structure (SMILES) | Potency | max response |
| --- | --- | --- |
| CCOCn1c(-c2ccc(Cl)cc2)c(C#N)c(Br)c1C(F)(F)F | 7.94 µM (active) | – |
| CC(Oc1cccc(Cl)c1)C(=O)O (stereo not given) | – | -4.52% |
| Cc1ccccc1C(=O)Nc1cccc(OC(C)C)c1 | – | -16% |
| CCNc1nc(NC(C)C)nc(OC)n1 | – | 0.985% |
| Cc1c(F)c(F)c(COC(=O)C2C(/C=C(\Cl)C(F)(F)F)C2(C)C)c(F)c1F (stereo not given) | – | -6.4% |
| CCOc1ccc(C(C)(C)COCc2cccc(Oc3ccccc3)c2)cc1 | – | -6.28% |
| Oc1c(Cl)cc(Cl)cc1Cl | – | -4.3% and -11% |
| C=CC(=O)NCO | – | -8.84% and -5.85% |
| CCCCCCCCCCCC#N | – | -1.15% |
| CCC[CH2][Sn]([CH2]CCC)([CH2]CCC)[O]C(=O)c1ccccc1 | 7.08 µM (active) | – |
| CC(c1ccc(O)cc1)(c1ccc(O)cc1)c1ccc(O)cc1 | – | -0.68% |
| Cc1nc(N(C)C)nc(OC(=O)N(C)C)c1C | – | -11.4% |
| OC(c1ccc(Cl)cc1)(c1ccc(Cl)cc1)C(Cl)(Cl)Cl | – | 0.684% and -14.8% |
| CNC(=O)Oc1cc(C)cc(C(C)C)c1 | – | -6.56% |
| CCC(C)(C)c1ccc(O)c(C(C)(C)CC)c1 | – | -2.63% |
| COc1cc(OC)nc(NC(=O)NS(=O)(=O)c2ncccc2OCC(F)(F)F)n1 | – | -8.98% |
| CC(C)CC(C)Nc1ccc(Nc2ccccc2)cc1 (stereo not given) | – | -21.7% |
| CC(C)(C)C(=O)[C@H](Oc1ccc(Cl)cc1)n1cncn1 | – | -16.1% |
| Cn1cc(-c2ccccc2)c(=O)c(-c2cccc(C(F)(F)F)c2)c1 | – | -5.04% |
| Clc1ccc([C@@]2(Cn3cncn3)C[C@@H](Br)CO2)c(Cl)c1 | – | -20.7% |

| Structure (SMILES) | Potency | max response |
| --- | --- | --- |
| CCCOc1nn(C(=O)NS(=O)(=O)c2ccccc2C(=O)OC)c(=O)n1C | – | -4.57% |
| CC1(C)CCC(Cc2ccc(Cl)cc2)C1(O)Cn1cncn1 (stereo not given) | – | -17.8% |
| OC(Cn1cncn1)(c1ccc(F)cc1)c1ccccc1F (stereo not given) | – | -3.84% |
| C=CC(=O)OCCCCCC(C)C | – | 4.71% |
| C=CCOC(=O)C(C)(C)OC(=O)c1cc(-n2c(=O)cc(C(F)(F)F)n(C)c2=O)ccc1Cl | – | -6.91% |
| N#CN=C1SCCN1Cc1ccc(Cl)nc1 | – | 1.43% |
| COc1nc(C)nc(NC(=O)NS(=O)(=O)c2ccccc2CCC(F)(F)F)n1 | – | 0.421% |
| O=C(O)[C@@H]1[C@H](C(=O)O)[C@@]2(Cl)C(Cl)=C(Cl)[C@]1(Cl)C2(Cl)Cl | – | -18.3% |
| CC(C)[C@H](C(=O)O[C@H](C#N)c1cccc(Oc2ccccc2)c1)c1ccc(Cl)cc1 | – | -17.9% |
| O=C(O)C(F)(F)C(F)(F)C(F)(F)C(F)(F)C(F)(F)C(F)(F)C(F)(F)C(F)(F)F | – | -7.25% and -13% |
| O=C(Nc1ccccc1)Nc1ccnc(Cl)c1 | – | -3.84% |
| CN(C)c1ccc(C(=O)c2ccc(N(C)C)cc2)cc1 | – | -23.3% |
| CCCCOC(=O)c1ccccc1C(=O)O | – | 6.89% |
| CCNc1nc(Cl)nc(NC(C)(C)C)n1 | – | -13.7% |
| CC1=C(C(=O)Nc2ccccc2)SCCO1 | – | -15.4% |
| Nc1nc(N)nc(N)n1 | – | -12% |
| O=C1C=CC(=O)c2ccccc21 | – | -3.96% |
| C=C(C)C(=O)OCC(CC)CCCC (stereo not given) | – | 2.46% |
| Cc1nn(-c2cc(NS(C)(=O)=O)c(Cl)cc2Cl)c(=O)n1C(F)F | – | -6.27% |
| Cc1cccc2sc3nncn3c12 | – | -3.66% |
